Molecules are shown by their SMILES.

For this assay, the target named is AMP-activated protein kinase, AMPK (Homo sapiens) (UniProt P54646+O43741+P54619+Q9UGJ0+Q9Y478+Q13131+Q9UGI9). The assay is described as follows: AMP-dependent Kinase enzyme assay. An in vitro enzyme assay that detects ADP turnover that is directly proportional to AMPK activity. This uses naive AMPK that is activated during the assay with MK-8722. In kind it is functional. More on the design: scale not given: direction of the effect not stated beside the values. The following applies: 30 µM.
In the case of `Cc1nccn1-c1ccc(C(=O)NCC(F)(F)F)nn1`, the Percent Effect was -3.73%.
As for `CC(=O)NCC(=O)N1CCCC(C(=O)c2ccc(C(C)(C)C)cc2)C1` (stereo unspecified), the figure is 7.51%; as for `Cc1nsc(C(=O)NCCc2ccccc2)n1`, 3.51%.
In the case of `O=C(CCOc1ccccc1F)N1CCOCC1`, the Percent Effect was -12.5%.
Regarding `CC(NC(=O)Nc1ccc(-c2csnn2)cc1)C(=O)NC(C)(C)C` (stereo unspecified), the Percent Effect was -8.32%.
The same measure for `C[C@@H]1CN(Cc2cc3ccccc3n2C)CC[C@@]1(O)C1CC1`: 14.8%; for `COCc1nc(C2CC2)nn1-c1cc(Cl)ccc1OC`: -8.6%.
With `CCn1cc(CN(C)Cc2cnn(-c3ccc(F)cc3)c2)cn1`, the Percent Effect is 13.6%.
As for `CSCCC(NC(=O)C1CC1)C(=O)N(C)Cc1ccsc1` (stereo unspecified), the figure is -0.745%; as for `Cc1nc2c(c(N[C@@H](CO)C(N)=O)n1)Cc1ccccc1OC2`, -0.406%.
Take `CCC(Nc1ccc(CCN2CCOCC2)cc1)C(N)=O` (stereo unspecified): the Percent Effect was -3.46%.
As for `O=S(=O)(N1CCOCC1)N1CCCCC1CCn1cccn1` (stereo unspecified), the figure is 29.5%.
The same measure for `COCCOc1ncccc1NCc1nc2ccccc2n1C`: 7.32%; for `CC(C)c1ccccc1NC(=O)N1C[C@@H]2CC[C@H](C1)N(C)C2=O`: -7.67%; for `Cc1ccc(-n2cc(C(=O)NCc3nnc4n3CCCCC4)nn2)cc1`: 5.45%.
Consider `COCc1cccc(NC(=O)NCCCN(C)S(C)(=O)=O)c1`, for which the Percent Effect was -1.69%.
The same measure for `CCN(CC)C1CCN(c2ncnc3c2CCN(C(=O)C2CC2)C3)C1` (stereo unspecified): -3.94%; for `CN(Cc1csc2ccccc12)C(=O)NC1CCS(=O)(=O)C1` (stereo unspecified): 8.42%.
As to `O=C(CCn1cc(Cl)cn1)N1CCC2(CC1)OCCCC2O` (stereo unspecified), the Percent Effect is -8.21%.
As for `O=C(NCC(F)(F)F)c1ccc(-n2cccn2)nn1`, the figure is 0.877%; as for `Fc1ccc(C2(c3noc(CCN4CCCCO4)n3)CCOC2)cc1` (stereo unspecified), 5.16%.
